# Source: PubChem BioAssay
# Gal4-VP16 FLuc: counter-screen for ROR gamma inhibitors: Gal4-VP16 reporter; Drosophila S2 Gal4-VP16 UAS-luciferase, luminescence, 20 h; 310,000 compounds, 3.5% hits; Potency, µM (highest dose often 53.6 µM), for inactives: top-dose activity, negative = inhibition, actives largely listed as inhibitors; AID 2546;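 also: Gal4-VP16 expression switched on by copper sulfate through the metallothionein promoter; % is scaled to controls: 0 for no effect and ±100 for the full control effect; nearly all actives have a fitted effect of over 50% in size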
# RORgamma inh: blocks mouse ROR gamma transcriptional activity; Drosophila S2 Gal4-RORgamma UAS-luciferase reporter, 20 h; 310,000 compounds, 5.4% hits; Potency, µM (series often up to 53.6 µM), inactives show at the top dose activity change, negative = inhibition, hits mostly inhibitors; P51450; also: % is scaled to controls: 0 for no effect and ±100 for the full control effect; nearly all actives have a fitted effect of over 60% in size
# Target sequence (P51450 whole entry, looked up, the tested form may be a part): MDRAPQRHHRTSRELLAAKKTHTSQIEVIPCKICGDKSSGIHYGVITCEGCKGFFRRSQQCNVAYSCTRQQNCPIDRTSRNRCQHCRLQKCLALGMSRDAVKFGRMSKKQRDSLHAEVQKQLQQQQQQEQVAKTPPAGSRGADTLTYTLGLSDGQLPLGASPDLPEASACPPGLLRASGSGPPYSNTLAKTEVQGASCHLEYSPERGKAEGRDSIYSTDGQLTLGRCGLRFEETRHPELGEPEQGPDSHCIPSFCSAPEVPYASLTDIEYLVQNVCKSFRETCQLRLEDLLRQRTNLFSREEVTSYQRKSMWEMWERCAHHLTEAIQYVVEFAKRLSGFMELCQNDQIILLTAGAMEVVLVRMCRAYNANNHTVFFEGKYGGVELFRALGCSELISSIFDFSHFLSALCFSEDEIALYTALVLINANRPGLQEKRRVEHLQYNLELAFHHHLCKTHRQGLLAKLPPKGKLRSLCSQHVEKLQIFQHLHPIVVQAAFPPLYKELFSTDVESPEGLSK
#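 Drosophila S2 cells stably expressing Gal4-DBD/mouse RORγ fusion under metallothionein promoter plus UAS-luciferase; compound 1 h, then 700 uM CuSO4 induction for 20 h at ambient temperature; inhibition read as reduced luminescence.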
# PINK1 modulator: changes PINK1 expression; PINK1 immunofluorescence, high-content cytometry, 24 h; Potency, µM (doses to about 76.6 µM), for the others: top-dose activation (PINK1 increase), most hits filed as activators; 410,000 compounds, 0.2% hits; active = well fitted activation curve with a large enough effect; inconclusive = small, poorly fitted or top-dose-only effect; cell line not stated here; also: % of control where 0% means no effect; nearly all actives have a fitted effect of over 65% in size
#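 Stable cell line, 250 cells/well, 12 h attachment; compounds pinned at 5 concentrations, 24 h; CCCP control. Fixed with nuclear dye, primary antibodies 12 h at 10 degrees C, secondary plus cell stain; laser-scanning cytometer read.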
# Sfp inh: inhibitors of Bacillus subtilis Sfp phosphopantetheinyl transferase; Q9F4F7; Biochemical Sfp PPTase activity, qHTS; 310,000 compounds, 3.5% hits; Potency, µM, for the others: largest response in the series, negative = inhibition, most hits filed as inhibitors;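 also: the enzyme is Sfp with the accession as filed and its product quenches rhodamine fluorescence; 0% = enzyme reaction without inhibitor and -100% = no enzyme wells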
#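 Fluorescence-quenching assay with 15 nM Sfp, 5 uM rhodamine-CoA and 12.5 uM BHQ-2-labelled ybbR peptide in pH 7.6 Hepes/MgCl2 buffer. Enzyme was pre-incubated with compound for 15 min at room temperature. Rate was taken from the 30-min fluorescence change (525/598 nm).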
# ClpP mod: qHTS Assay for Activators of ClpP. ATP-dependent Clp protease proteolytic subunit (Bacillus subtilis (strain 168)), P80244. purified B. subtilis ClpP, FRET peptide cleavage, 20 min. Potency, µM (titrated, usually from 57.5 µM), for the others: top-dose activity change, negative = active. 340,000 compounds, 1.9% hits. AID 651965, 2013; active = well fitted falling curve with a large enough effect; inconclusive = small, poorly fitted or top-dose-only effect; inactive = no such curve, though single readings can be large or run the other way; also: the source files actives as falling curves though it sought activators and does not explain the sign; nearly all actives have a fitted effect of over 65% in size
#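 Purified B. subtilis ClpP, 10 microg/mL final in Tris/HCl pH8 with KCl, BSA, glycerol and Tween-20, cleaved an Abz/nitrotyrosine-quenched decapeptide. Fluorescence (ex 320, em 430) was read at 0 and 20 min at room temperature. Delta was normalized to 5.8 microM ADEP and DMSO/no-enzyme controls.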
# Epigenetic derep: derepresses silenced GFP reporter in murine cells; murine LDR cells, GFP reporter derepression, 30 h; Potency, µM (top dose mostly 53.9 µM), for the others: at the highest dose GFP activation, usual class: activators; 280,000 compounds, 0.2% hits; AID 1865; also: % of control where 0% means no effect; nearly all actives have a fitted effect of over 60% in size
#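 Readout is the number of GFP-expressing murine LDR cells, counted by cytometry following washing. Cells were treated with compound for 30 h at 37 C; the stably integrated CMV-GFP locus is normally silent.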
# * = called active by the depositor; ? = inconclusive; nt = no result given; [ ] = another dose, or the depositor's remark. Rows were chosen to be rich in hits. Some 8.1% of all compounds tested hit in one or more screens of this group. Unless noted, calls follow the shape of the dose curve; as a rule, active = well fitted curve in the direction sought with a large enough effect; inconclusive = small, poorly fitted or top-dose-only effect, or another doubt; inactive = no such curve, though single readings can be large; an effect the other way counts as inactive or inconclusive. Potency is read from the fitted curve at half-maximal effect.
SMILES,Gal4-VP16 FLuc,RORgamma inh,PINK1 modulator,Sfp inh,ClpP mod,Epigenetic derep
CSc1nc2c(c(=O)[nH]c(=O)n2C)n1Cc1ccc(Cl)cc1,14%,17%,3%,20µM*,1%,nt
COC(=O)c1ccccc1NC(=S)NC(=O)c1ccccc1,?,1µM*,2%,?,-17%,0%
CCOC(=O)Nc1nnc(-c2ccccc2OC)s1,-2%,?,2%,-2%,3.5µM*,-1%
COc1cccc(-c2nc(CS(=O)(=O)CC(=O)NCc3cccc(Cl)c3)c(C)o2)c1,nt,nt,-2%,nt,-9%,3%
Cc1ccc(C2C(C#N)=C(N)SC(N)=C2C#N)c(C)c1,?,?,5%,79µM*,?,-1%
Cn1nc(C(F)(F)F)c(C#N)c1N1CCN(c2ccccc2)CC1,?,24%,-2%,9%,-5%,0%
COc1ccc(-n2c(=O)c3ccccc3n(Cc3ccccc3C)c2=O)c(OC)c1,nt,nt,0%,nt,-20%,-5%
COc1cc(C2Nc3ccccc3C(=O)N2Cc2ccccc2)ccc1OCc1ccccc1 (stereo not drawn),nt,nt,2%,nt,4%,nt
NC(=S)Nc1ccccc1Br,35µM*,?,1%,-16%,-1%,0%
Cc1ccc(N(CC(=O)Nc2ccc(Cl)cc2)S(=O)(=O)c2cccc3nonc23)cc1,nt,nt,2%,nt,1%,1%
O=C(NCc1nnc(SCc2ccc(C(F)(F)F)cc2)n1-c1ccccc1)C12CC3CC(CC(C3)C1)C2,?,14µM*,?,23%,0%,6%
Nc1[nH]c(=S)[nH]c(=O)c1N,nt,nt,nt,nt,-5%,nt
CCN(C(=O)c1nn(-c2ccc(OC)c(Cl)c2)c(=O)c2c1c1ccccc1n2C)c1cccc(C(F)(F)F)c1,nt,nt,2%,nt,?,1%
CCOC(=O)c1cc(-c2ccc(C)cc2)n(CCC(=O)Nc2cc(Cl)ccc2C)c1C,nt,nt,2%,nt,-1%,7%
NC(=O)c1ccccc1NC(=O)CCc1ccccc1,10%,20%,12%[38.3 µM],13%,-8%,3%
COc1ccc2c(c1)OC(=O)CC2c1ccc2c(c1)OCO2 (stereo not drawn),-4%,0%,nt,-5%,nt,-1%
O=C(NCc1cccc(Cl)c1)C1CCCN(c2ncnc3onc(-c4ccc(F)cc4)c23)C1 (stereo not drawn),nt,nt,0%,nt,-23%,-1%
COc1ccc(-c2nnc(NC(=O)c3ccc(S(=O)(=O)N4CCc5ccccc5C4)cc3)o2)cc1,0.25µM*,0.13µM*,0%,18%,3%,-2%
CC(C)CCn1c(-c2nonc2N)nc2ccccc21,?,10µM*,1%,?,-8%,-1%
COc1ccc(C(=O)Nc2ccc(-c3n[nH]c(=S)o3)cc2)cc1OC,-6%,4%,1%,16µM*,-15%,nt
CC(C)Cn1cc(C(=O)N2CCC(C)CC2)c2c3ccccc3n(C)c2c1=O,2%,?,1%,-9%,nt,-3%
O=S(=O)(c1ccc(Cl)cc1)N1CCN(Cc2ccc(O)c3ncccc23)CC1,2.8µM*,1µM*,1%,10%,0%,?
O=C(N/N=C/c1ccc2nccnc2c1)c1ccncc1,-3%,26%,0%,16%,-3%,0%
O=C1N/C(=C/c2ccc(N3CCOCC3)o2)C(=O)N1c1cccc(Cl)c1,4.5µM*,3.5µM*,?,8.9µM*,-1%,?
CCCCNS(=O)(=O)c1ccc(OC)c2ncccc12,1%,-18%,2%,15%,28µM*,-3%
CCOC(=O)c1cc2c(=O)n3ccccc3nc2n(C)c1=NC(=O)c1c(-c2ccccc2Cl)noc1C,nt,nt,2%,nt,-7%,0%
Cc1ccc(C(=O)Nc2ccc3c(c2)OCCO3)c(Cl)c1,5µM*,7.9µM*,0%,-2%,-3%,nt
